Assay outcomes deposited in PubChem by National Center for Advancing Translational Sciences (NCATS).
The list is not random: actives were taken first. Their share in the collection is about 2.7%.
Nrf2 block: inhibitors of Nrf2 signaling | A549 ARE-Fluc reporter, luciferase luminescence, 18-24 h | actives 2.1% (n = 360,000) | Potency, µM (titrated, usually from 46 µM), for inactives: at the top dose activity change, negative = inhibition, usual class: inhibitors; note: potency is the fitted concentration of half-maximal effect; % is set by controls: 0 for no effect and ±100 for the full control effect; nearly all actives have a fitted effect of over 60% in size
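Concentration-response testing used A549 ARE_Fluc cells at 5000 cells/well. Following an 18-24 h compound incubation, viability was read by fluorescence (Ex 405/Em 525) and luciferase output by luminescence.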
ALOX12 inh: ALOX12 (human) lipoxygenase inhibition. Potency, µM (doses to about 108 µM), for the others: at the highest dose activity change, negative = inhibition, most hits filed as inhibitors. P18054. AID 1671190. purified 12hLO, xylenol orange hydroperoxide absorbance. actives 1.1% (n = 580,000); note: potency is the fitted concentration of half-maximal effect; % is set by controls: 0 for no effect and ±100 for the full control effect
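Purified human 12hLO at 150 nM in 25 mM Hepes, 0.01% Triton X-100, pH 7.0, preincubated 15 min at room temperature with compound. Reaction started with 40 uM arachidonic acid, 30 min at room temperature. Hydroperoxide measured by Fe-xylenol orange, 573/405 nm absorbance ratio.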
Nrf2 ARE act: activates Nrf2 signaling. actives 0.31% (n = 410,000). AREc32 ARE-luciferase reporter (MCF7-derived line), luminescence, 24 h. Potency, µM (highest dose often 46.1 µM), for the others: at the highest dose activation, usual class: activators; note: potency is the fitted concentration of half-maximal effect; % of control where 0% means no effect; nearly all actives have a fitted effect of over 65% in size
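Each well held 1000 AREc32 cells, which were incubated with compound for 24 hr at 37 deg C after overnight attachment, and ARE reporter activity was quantified by firefly luciferase luminescence.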
LDHA inh: blocks human lactate dehydrogenase A; P00338; purified LDHA, NADH/diaphorase-resazurin fluorescence; hits give low values; activity change, % (values are at about 110 or 230 µM); actives 0.15% (n = 480,000); in the data active = activity change below about -30%; inconclusive = mostly about -25% to -30%;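 note: plate controls were DMSO wells for no effect and wells without enzyme for full effect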
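Resorufin fluorescence (ex540/em590), read at 0 and 20 min after diaphorase/resazurin addition, reports the NADH left after a 5 min room-temperature reaction of 2 nM human LDH5 with 0.06 mM NADH and 0.2 mM pyruvate.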
A549 viability: A549 cytotoxicity, counter-screen for Nrf2 inhibitors; A549 ARE-Fluc cells, CellTiter-Fluor viability, 18-24 h; Potency, µM (titrated, usually from 46 µM), inactives show top-dose activity change, negative = cytotoxicity, usual class: inhibitors; actives 0.16% (n = 390,000); note: potency is the fitted concentration of half-maximal effect; % is set by controls: 0 for no effect and ±100 for the full control effect
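A549 ARE_Fluc cells in 5% FBS OPTI-MEM were exposed to compounds in concentration-response for 18-24 h at 37 deg C. Viability was read by CellTiter-Fluor fluorescence (Ex 405/Em 525) after 30 min, before the luciferase read.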
ERG-DNA inh: inhibitors of human ERG Ets domain-DNA interaction | fluorescence polarization, His-ERG Ets domain / labelled DNA | actives 0.028% (n = 370,000) | Potency, µM (doses to about 76.9 µM), inactives show at the highest dose FP activity, negative = inhibition, hits mostly inhibitors | P11308 | AID 624246; active = well fitted inhibition curve with a large enough effect in the polarisation, with a control signal flat; inconclusive = small, poorly fitted or top-dose-only effect, or effect the other way, or a change in a side signal; inactive = no such curve, though single readings can be large or run the other way; the % refers to the polarisation;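 note: polarization taken with two DNA probes labelled with fluorescein and Texas red; potency is the fitted concentration of half-maximal effect; % of control where 0% means no effect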
Target sequence (P11308 whole entry, looked up, the tested form may be a part): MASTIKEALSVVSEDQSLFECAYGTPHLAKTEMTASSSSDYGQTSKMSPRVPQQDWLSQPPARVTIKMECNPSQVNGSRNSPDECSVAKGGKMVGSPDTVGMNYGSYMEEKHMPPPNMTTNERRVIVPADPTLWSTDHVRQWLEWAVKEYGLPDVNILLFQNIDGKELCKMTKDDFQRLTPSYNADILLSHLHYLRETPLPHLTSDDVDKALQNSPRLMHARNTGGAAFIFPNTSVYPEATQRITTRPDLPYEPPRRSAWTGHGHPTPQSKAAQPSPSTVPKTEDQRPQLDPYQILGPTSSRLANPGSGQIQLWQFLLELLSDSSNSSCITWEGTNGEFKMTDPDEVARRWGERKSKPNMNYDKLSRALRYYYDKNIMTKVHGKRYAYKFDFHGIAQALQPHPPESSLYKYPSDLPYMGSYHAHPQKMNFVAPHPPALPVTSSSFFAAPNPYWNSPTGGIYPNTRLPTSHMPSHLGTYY
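His-tagged ERG Ets domain (1 uM in the protein solution; 300mM KCl, 50mM Tris-HCl, 1mM EDTA, 1mM DTT, pH 7.5) received compound, then a probe mix of 5 nM fluorescein-DNA and 100nM Texas-615-DNA. Fluorescence polarization was read for both dyes.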
An asterisk follows results filed as active; ? = inconclusive; · = no result given; ! = a repeat was not active; [ ] = another dose, or the depositor's remark. Unless noted, calls come from the whole dose curve; as a rule, active = well fitted curve in the direction sought with a large enough effect; inconclusive = small, poorly fitted or top-dose-only effect, or another doubt; inactive = no such curve, though single readings can be large; an effect the other way counts as inactive or inconclusive.

SMILES | Nrf2 block | ALOX12 inh | Nrf2 ARE act | LDHA inh | A549 viability | ERG-DNA inh
CCC(NC(=O)CCl)c1ccc(C)cc1 (stereo not given) | 23.1µM* | -14.7% | ? | -5.0 | ? | -7.9%
O=C(O)CCC(=O)c1cccs1 | · | -8.7% | · | -14.4 | · | ·
Cc1csc2ncnc(N3CCN(C(=O)Nc4ccc(OC(F)(F)F)cc4)CC3)c12 | 23.1µM* | 47.4% | 3.7% | 0.4 | ? | -5.4%
CCc1ccc(NC(=O)c2ccccc2SCC(=O)NCc2ccco2)cc1 | · | 5.62µM* | · | 5.4 | · | ·
Cc1cc(C)cc(NC(=S)/N=C(\N)Nc2nc(C)c3ccccc3n2)c1 | ? | 44.7µM* | 0.0% | -8.1 | -10.3% | ·
COc1ccc(CCNC(=O)c2cc3c(s2)-c2ccccc2OC3)cc1OC | 23.1µM* | -27.2% | -0.1% | -3.2 | 2.4% | -11.3%
CCOC(=O)c1cccc(NC(=O)c2ccc(N(C)C)cc2)c1 | 16.4µM* | -3.9% | -1.1% | -1.7 | -6.2% | 7.1%
CCN1C(=O)COc2ccc(-c3nc(NC(=O)c4ccccc4)sc3C)cc21 | · | ? | · | 0.7 | · | ·
COc1ccc(Cl)cc1NC(=O)c1ccco1 | · | 13.9% | 5.01µM* | -6.1 | 1.5% | -14.3%
Cc1cc(N2CCN(C)CC2)ccc1NC(=O)c1c2c(nc3ccccc13)CCN(Cc1ccccc1)C2 | 18.4µM* | · | 28.1% | -9.3 | 10.3µM* | -2.4%
CCCCc1ccc(NC(=O)CN2C(=O)NC(c3ccc(Cl)cc3)C3=C2COC3=O)cc1 (stereo not given) | · | -15.4% | · | · | · | ·
Cc1ccc(C(=O)C(C)OC(=O)C23CC4CC(CC(O)(C4)C2)C3)cc1C (stereo not given) | · | ? | · | -1.8 | · | ·
N#Cc1c(NC(=O)CSc2nc(N)cc(=O)[nH]2)sc2c1CCCCCC2 | 7.31µM* | 6.5% | 0.2% | -8.9 | -4.6% | ·
Cc1c(CC(=O)O)c(=O)oc2c(C)c(OCc3ccccc3F)ccc12 | · | ? | · | -1.5 | · | ·
Cc1ccc(C(=O)NCc2cccnc2)cc1S(=O)(=O)N1CCCCCC1 | 8.2µM* | 0.0% | 0.1% | -7.0 | -4.3% | -8.2%
CCn1nc(C(=O)Nc2ccccc2C)c(Cl)c1Cl | 4.5% | -13.5% | 4.3% | -0.5 | -4.6% | -7.8%
O=C1OC2(c3ccccc31)c1cc(I)c(O)c(I)c1Oc1c2cc(I)c(O)c1I | · | 1.61µM* | · | · | · | ·
CC1(NC(=O)C2CC2)CN(Cc2nc(-c3ccccc3OCc3ccccc3)cs2)C1 | · | 0.1%[176 µM] | · | · | · | ·
CC(Oc1ccccc1)C(=O)N1CCN(C(=O)C(C)Oc2ccccc2)CC1 (stereo not given) | 0.8% | -4.7% | -1.3% | -7.3 | -0.4% | 2.6%
CC(=O)N1CCCc2cc(S(=O)(=O)N3CCCC(C(=O)N4CCN(c5cc(C)ccc5C)CC4)C3)ccc21 (stereo not given) | 7.31µM* | -10.8% | -0.8% | -0.3 | -10.3% | 13.8%
Cc1ccc2cc(CCC(=O)N3CCOCC3)c(=O)[nH]c2c1 | · | 11.3% | · | · | · | ·
Cc1ccc2oc(=O)c(/C=C(\O)c3cccs3)nc2c1 | ? | -14.4% | 15.8µM* | 10.5 | 0.5% | -26.2%
COc1ccc(C)cc1NC(=O)CSc1nc2ccsc2c(=O)n1-c1ccccc1 | · | ? | · | -20.1 | · | ·
O=C(O)CCNC(=O)c1ccc(N=Nc2ccc(O)c(C(=O)O)c2)cc1 | · | 34.3µM* | · | · | · | ·
O=C(/C=C/c1ccccc1Br)c1ccc(O)c(CCCl)c1 | · | 12.6µM* | · | 0.9 | · | ·
SMILES | Nrf2 block | ALOX12 inh | Nrf2 ARE act | LDHA inh | A549 viability | ERG-DNA inh
COc1cc2nc(-c3ccc(C)cc3)oc(=O)c2cc1OC | · | 25.2% | · | -30.4* | · | ·
CC[N+]1(CC)CC2CCC(C)(C1)C2(C)C (stereo not given) | 7.6% | 44.7µM* | -0.7% | ? | 7.6% | 6.8%
CSc1ccccc1NC(=O)CN(C)CC(=O)Nc1c(F)cccc1F | -9.7% | 8.2% | 4.1% | -54.8* | 10.4% | -0.9%
O=C1c2ccccc2C(=O)C1c1ccnc2ccccc12 | ? | -3.6% | ? | -1.0 | -14.8% | -0.5%
CC(C)(C)c1nnc2sc(-c3ccc4c(c3)OCO4)nn12 | · | ? | · | 0.5 | · | ·
CCOC(=O)C1=C(Cc2ccc(C)cc2)C(=O)c2ccccc2C1=O | · | 11.2µM* | · | · | · | ·
O=C(COc1coc(CN2CCSCC2)cc1=O)NCc1ccccc1Cl | · | ? | · | -6.4 | · | ·
C=C(C)CN(CC)C(=O)c1nc(-c2cccs2)oc1C | · | ? | · | -1.3 | · | ·
CCN1/C(=C/c2ccc3ccccc3[n+]2CC)C=Cc2ccccc21 | 2.91µM* | ? | -1.7% | ? | 9.2µM* | ?
COc1ccc(S(=O)(=O)N2CCCCC2)cc1NC(=S)Nc1cccc(Cl)c1C | ? | 39.8µM* | -1.1% | -10.9 | 0.0% | 11.3%
COc1ccc(-c2nc3c4c(ncn3n2)-c2ccccc2CC42CCCC2)cc1 | -8.9% | -6.8% | -1.2% | -7.0 | 0.3% | 6.7%
CCC(Oc1ccc(F)cc1)C(=O)Nc1cc(C(C)(C)C)on1 (stereo not given) | · | -3.9% | · | 10.5 | · | ·
Cc1nc(N2CCN(C(=O)C(N)=O)CC2)c(C#N)c2c1CCCC2 | · | 9.1% | · | 7.3 | · | ·
CCCN(CC(=O)Nc1ccc(Cl)cc1Cl)C(=O)/C=C/c1ccco1 | 11.6% | ? | 11.2µM* | -7.1 | -3.6% | 0.8%
Cc1ccc(C2NC(=O)N(CC(=O)Nc3ccc(Br)c(C)c3)C3=C2C(=O)OC3)cc1 (stereo not given) | · | 8.91µM* | · | · | · | ·
COc1ccc(OCC(=O)NC2CCCN(Cc3ccc(Cl)cc3)C2)cc1 (stereo not given) | ? | 15.8µM* | 0.2% | 1.3 | -1.2% | 2.8%
O=C(O)c1cc(S(=O)(=O)Nc2ccc3oc(=O)sc3c2)ccc1O | · | ? | -1.0% | ? | 2.6% | -6.0%
Cc1ncsc1C(=O)N(Cc1cccs1)C1CC1 | · | 19.2% | · | -2.2 | · | ·
COc1ccc(C(=O)CC2(O)C(=O)N(CCc3ccccc3)c3ccc(Br)cc32)cc1OC (stereo not given) | 23.1µM* | -26.1% | 5.8% | -0.6 | ? | 3.7%
O=C(NCc1cccs1)c1ccc2c(c1)CC(=O)N2Cc1ccc(F)cc1 | · | -22.8% | · | · | · | ·
